Measurements from article PMC11062922 (Nature Chemical Biology, 2023).
Where two headings read alike, the source gives them in different places.

Legend:
Parameters in all cases: species or system human, MV4-11 + K-562 + COLO205 + SK-N-BE2 + OVCAR-8
ADCK3 = conditions: read-out: apparent Kd, n = 1
ADRBK1 = conditions: read-out: apparent Kd; compound concentrations: 100 nM and 1000 nM (sheet 'Samples'), CATDS: 4.7657416287883198E-2; n = 1
AKT1 = conditions: read-out: apparent Kd; compound concentrations: 100 nM and 1000 nM (sheet 'Samples'), CATDS: 4.0938746042506198E-2; n = 1
CSNK1A1 = conditions: read-out: apparent Kd; compound concentrations: 100 nM and 1000 nM (sheet 'Samples'), CATDS: 4.27416149593133E-2; n = 1
DYRK1A = conditions: read-out: apparent Kd; compound concentrations: 100 nM and 1000 nM (sheet 'Samples'), CATDS: 4.0227920038392803E-2; n = 1
ILK = conditions: read-out: apparent Kd; compound concentrations: 100 nM and 1000 nM (sheet 'Samples'), CATDS: 5.1421329598879802E-2; n = 1
MAP2K2 = conditions: read-out: apparent Kd; compound concentrations: 100 nM and 1000 nM (sheet 'Samples'), CATDS: 0.12895351362438101; n = 1
MAP3K1 = conditions: read-out: apparent Kd; compound concentrations: 100 nM and 1000 nM (sheet 'Samples'), CATDS: 4.18687434788882E-2; n = 1
MDN1 = conditions: read-out: apparent Kd; compound concentrations: 100 nM and 1000 nM (sheet 'Samples'), CATDS: 4.35192896952597E-2; n = 1
NNT = conditions: read-out: apparent Kd; compound concentrations: 100 nM and 1000 nM (sheet 'Samples'), CATDS: 0.130086313463294; n = 1
NQO1 = conditions: read-out: apparent Kd; compound concentrations: 100 nM and 1000 nM (sheet 'Samples'), CATDS: 0.14484490381839699; n = 1
PIK3C3 = conditions: read-out: apparent Kd; compound concentrations: 100 nM and 1000 nM (sheet 'Samples'), CATDS: 4.45420285121335E-2; n = 1
PLK1 = conditions: read-out: apparent Kd; compound concentrations: 100 nM and 1000 nM (sheet 'Samples'), CATDS: 0.280824965441342; n = 1
PSMC3 = conditions: read-out: apparent Kd; compound concentrations: 100 nM and 1000 nM (sheet 'Samples'), CATDS: 4.0647702260791799E-2; n = 1
RIOK2 = conditions: read-out: apparent Kd; compound concentrations: 100 nM and 1000 nM (sheet 'Samples'), CATDS: 4.4447834501145103E-2; n = 1
SMG1 = conditions: read-out: apparent Kd; compound concentrations: 100 nM and 1000 nM (sheet 'Samples'), CATDS: 4.1869296169603699E-2; n = 1
STK10 = conditions: read-out: apparent Kd; compound concentrations: 100 nM and 1000 nM (sheet 'Samples'), CATDS: 4.6875467745806497E-2; n = 1
VDAC3 = conditions: read-out: apparent Kd; compound concentrations: 100 nM and 1000 nM (sheet 'Samples'), CATDS: 0.150958833754439; n = 1
DHCR24 = conditions: read-out: apparent Kd; compound concentrations:100 nM and 1000 nM (sheet 'Samples'); n = 1
DJA1 = test system: T1, DJA1; conditions: read-out: apparent Kd; compound concentrations:100 nM and 1000 nM (sheet 'Samples'); n = 1
T1 construct: gene DNAJA1

ERBB3 = conditions: read-out: apparent Kd; compound concentrations:100 nM and 1000 nM (sheet 'Samples'); n = 1
PI4KA = conditions: read-out: apparent Kd; compound concentrations:100 nM and 1000 nM (sheet 'Samples'); n = 1
PI4KB = conditions: read-out: apparent Kd; compound concentrations:100 nM and 1000 nM (sheet 'Samples'); n = 1
PIK3C2A = conditions: read-out: apparent Kd; compound concentrations:100 nM and 1000 nM (sheet 'Samples'); n = 1
PIK3C2B = conditions: read-out: apparent Kd; compound concentrations:100 nM and 1000 nM (sheet 'Samples'); n = 1
PIK3CA = conditions: read-out: apparent Kd; compound concentrations:100 nM and 1000 nM (sheet 'Samples'); n = 1
PIK3CB = conditions: read-out: apparent Kd; compound concentrations:100 nM and 1000 nM (sheet 'Samples'); n = 1
PIK3CD = conditions: read-out: apparent Kd; compound concentrations:100 nM and 1000 nM (sheet 'Samples'); n = 1
PRKDC = conditions: read-out: apparent Kd; compound concentrations:100 nM and 1000 nM (sheet 'Samples'); n = 1

C[C@@H](Oc1cc(-n2cnc3ccc(OC[C@@H](O)CO)cc32)sc1C(N)=O)c1ccccc1Cl [GSK978744A]
potency estimated from few doses (ADCK3; compound concentrations: 100 nM and 1000 nM (sheet 'Samples'), CATDS: 5.9783524932330002E-2): 691 nM | potency estimated from few doses (ADRBK1): 1300 nM | potency estimated from few doses (AKT1): 2160 nM | potency estimated from few doses (CSNK1A1): 1860 nM | potency estimated from few doses (DYRK1A): 2310 nM | potency estimated from few doses (ILK): 1040 nM | potency estimated from few doses (MAP2K2): 124 nM | potency estimated from few doses (MAP3K1): 2000 nM | potency estimated from few doses (MDN1): 1740 nM | potency estimated from few doses (NNT): 122 nM | potency estimated from few doses (NQO1): 99.8 nM | potency estimated from few doses (PIK3C3): 1620 nM | potency estimated from few doses (PLK1): 35.3 nM | potency estimated from few doses (PSMC3): 2220 nM | potency estimated from few doses (RIOK2): 1630 nM | potency estimated from few doses (SMG1): 1990 nM | potency estimated from few doses (STK10): 1370 nM | potency estimated from few doses (VDAC3): 92.8 nM

COc1ccc(-c2cc3c(C)nc(N)nc3n([C@H]3CC[C@H](OCCO)CC3)c2=O)cn1 [PFE-PKIS_29]
potency estimated from few doses (ADCK3; compound concentrations:100 nM and 1000 nM (sheet 'Samples')): 1460 nM | potency estimated from few doses (DHCR24): 1750 nM | potency estimated from few doses (DJA1): 1960 nM | potency estimated from few doses (ERBB3): 453 nM | potency estimated from few doses (PI4KA): 61.5 nM | potency estimated from few doses (PI4KB): 702 nM | potency estimated from few doses (PIK3C2A): 999 nM | potency estimated from few doses (PIK3C2B): 34.9 nM | potency estimated from few doses (PIK3CA): 1.27 nM | potency estimated from few doses (PIK3CB): 10.3 nM | potency estimated from few doses (PIK3CD): 0.67 nM | potency estimated from few doses (PRKDC): 817 nM
